TRHR agonist = TRH receptor (human) agonism. activation, % at 2 µM. actives 0.18% (n = 360,000). P34981. TRHR cells, calcium flux fluo-8, FDSS agonist mode; further: 0% is about no effect
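In this calcium-flux screen, cells bearing human TRHR are dye-loaded with fluo-8, baselined for 10 cycles, then exposed to library compounds; positive kinetic calcium responses during the agonist phase mark hits, with TRH as control.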
D1 potentiator = enhances dopamine response at the human D1 receptor; AID 504651; actives 0.036% (n = 360,000); P21728; HEK293 TREx D1 cells, calcium flux, dopamine EC20 potentiation; potentiation, % at 10 µM; in the data active means potentiation above about 30%; further: 0% is about no effect
Target sequence (P21728 whole entry, looked up): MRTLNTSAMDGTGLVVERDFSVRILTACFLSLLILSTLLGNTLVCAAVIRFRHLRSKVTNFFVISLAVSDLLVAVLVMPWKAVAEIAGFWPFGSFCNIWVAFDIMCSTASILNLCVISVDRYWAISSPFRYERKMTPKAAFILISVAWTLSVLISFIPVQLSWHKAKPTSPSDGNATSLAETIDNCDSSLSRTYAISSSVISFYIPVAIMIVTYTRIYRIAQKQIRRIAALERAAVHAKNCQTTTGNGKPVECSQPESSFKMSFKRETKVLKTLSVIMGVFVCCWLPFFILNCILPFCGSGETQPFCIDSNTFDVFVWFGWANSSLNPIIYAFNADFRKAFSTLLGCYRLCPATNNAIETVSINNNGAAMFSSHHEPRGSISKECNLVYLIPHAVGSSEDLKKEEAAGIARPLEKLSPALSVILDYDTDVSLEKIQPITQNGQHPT
D1 antagonist = antagonists of human D1 dopamine receptor; P21728; HEK293 TREx D1 cells, calcium flux, dopamine EC80; active compounds read low; activity change, negative = inhibition, % at 10 µM; actives 3.2% (n = 360,000); in the data active means activity change below about -30%; further: on the % scale 0 is the no-effect control and ±100 the full control effect
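Compound effects on dopamine-evoked calcium signalling were measured in tetracycline-induced HEK293 Trex D1 cells. Dopamine at EC80 followed a 180 s compound pre-read, and fluorescence was tracked kinetically for 180 s more.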
TRHR enhancer = allosterically enhances the human TRH receptor | P34981 | TRHR cells, fluo-8 calcium fluorescence, EC20 TRH enhancement | enhancement, % at 2 µM | actives 0.66% (n = 360,000); in the data active means enhancement above about 30%; further: 0% is about no effect
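TRHR-expressing cells loaded with fluo-8 calcium dye were read kinetically (ex 480/em 530) during compound addition, then stimulated with an EC20 of TRH (10 nM final). Enhancement of the Gq-mediated intracellular calcium response was scored.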
D1 agonist = agonists of human D1 dopamine receptor | AID 504660 | actives 1% (n = 360,000) | P21728 | activation, % at 2 µM | HEK293 T-REx D1 cells, calcium flux, agonist mode; further: 0% is about no effect
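Agonism was scored from calcium flux recorded over 180 s (1 read/s) after pintool compound addition, following a 10-cycle baseline. Cells were inducible force-coupled HEK293 TREx D1, plated overnight at 30 C and loaded with no-wash calcium dye.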
Active calls of the source: *; x = no result given. Shown are actives, neighbours in structure and some others; about 4.7% of the full set was active somewhere. Unless noted, no stated cut-off is given here; in the data, active means activation above about 30%; inactive means the rest.

SMILES	TRHR agonist	D1 potentiator	D1 antagonist	TRHR enhancer	D1 agonist
CC(C)(C)n1nnnc1C(c1cccnc1)N1CCN(c2ccccn2)CC1 (stereo unspecified)	1.5	-3.3	-60.4*	1.6	30.9*
O=C(CSc1nc(-c2ccccc2)nn1C(=O)c1ccccc1)Nc1cccc([N+](=O)[O-])c1	-0.2	-2.4	-33.6*	19.3	14.5
COc1ccccc1NC(=O)C1=C(C)Nc2nc(SCc3cccc(F)c3)nn2C1c1ccc(C(=O)O)cc1 (stereo unspecified)	-0.6	7.5	29.7	-5.3	1.9
Cc1ccccc1C1CC(c2ccc(Br)cc2)Nc2nc(N)nn21 (stereo unspecified)	1.0	0.7	5.4	40.2*	3.1
O=C(NC1CCCc2c1cnn2-c1ccc(F)cc1F)c1cnccn1 (stereo unspecified)	-1.0	7.5	-4.0	2.4	4.9
Cc1c(C)n(CCc2ccccc2)c2ncnc(NCCCN(C)C)c12	-1.1	2.3	9.4	5.6	-1.4
CC(C)CC(C(=O)NCCc1ccccc1)N1Cc2ccccc2C1=O (stereo unspecified)	-0.2	3.5	-3.7	-9.7	-1.0
Cc1ccccc1Nc1nc(C#N)nc(NC2CCCC2)n1	-1.0	-5.5	-12.7	-3.6	2.6
Cc1ccc(-n2c(-c3cccc(C)c3)nc3c(cnn3-c3ccccc3)c2=O)cc1	0.7	-2.1	5.2	-2.7	3.6
CCOC(=O)C1CCCN(C(=O)COc2ccccc2F)C1 (stereo unspecified)	-0.4	-5.0	-63.6*	-3.0	2.4
CC(=O)N1CCc2c(sc(NC(=O)CSc3ccccc3)c2-c2nc3ccccc3s2)C1	-1.0	-6.0	2.9	10.5	7.2
O=C(Nc1ccc(Br)cc1)N1CCCCCC1	-0.3	-6.7	-49.7*	-7.8	0.3
Cc1ccc(N(C(=O)c2csnn2)C(C(=O)NC2CCCC2)c2cccnc2)c(C)c1 (stereo unspecified)	0.2	-4.8	2.2	12.3	0.6
O=C(NC1=NCCS1)c1sc2cc(Cl)cc(Cl)c2c1Cl	0.2	-1.3	-33.7*	3.9	1.5
Cc1ccc2c(c1)C(c1ccccc1)N(C(=O)c1c(F)cccc1Cl)CC(=O)N2 (stereo unspecified)	-1.2	-4.2	-19.9	-0.5	9.1
Cc1c(C(=O)OCCOc2ccccc2)[nH]c2c1C(=O)CC(c1ccccc1Cl)C2 (stereo unspecified)	1.6	-1.8	-0.7	1.6	10.0
COCCOC1CCN(C(=O)c2cc(COc3ccc(-n4cncn4)cc3)on2)CC1	-0.3	2.0	-4.3	14.2	5.3
COC(=O)c1nc(NC(=O)C(C)(C)C)n[nH]1	1.5	-3.8	-41.6*	1.3	3.0
Cc1ccc(NC(=S)NC2CCN(Cc3ccccc3)CC2)cc1C	1.3	-11.6	-82.3*	15.7	21.2
O=C(OCC(=O)N1CCN(c2ccccc2)CC1)c1ccccc1[N+](=O)[O-]	-0.2	-15.5	-36.2*	0.5	3.3
N#C/C(=C\c1cn(Cc2ccc(F)cc2)c2ccccc12)C(=O)NCc1ccco1	1.1	-10.9	-35.8*	-2.9	7.2
CCC1Oc2ccccc2N(CC(=O)NC2CC2)C1=O (stereo unspecified)	-1.5	-6.6	-7.4	-0.9	0.4
COc1cccc(NC(=O)c2sc3nc(C)c(C(=O)Nc4ccc(C)cc4C)c(-c4cccs4)c3c2N)c1	4.0	-3.7	-0.8	-2.5	19.7
Cc1cc(C)nc(/N=C(\N)Nc2cccc(OCc3ccccc3)c2)n1	24.8	-15.0	-54.9*	-19.8	66.1*
Cc1ccc(Cl)cc1-n1ncc2c(Nc3cccc(C)c3C)ncnc21	4.8	-1.9	4.2	5.2	56.9*
SMILES	TRHR agonist	D1 potentiator	D1 antagonist	TRHR enhancer	D1 agonist
CC(C)N(Cc1ccccc1)C(=O)c1cc2ccc3cccnc3c2[nH]1	0.8	3.9	-34.3*	-9.1	5.7
COC(=O)c1ccc(OCC2c3cc(OC)c(OC)cc3CCN2C(=O)c2ccc(F)cc2)cc1 (stereo unspecified)	0.6	-3.4	-38.7*	-2.7	7.5
CN(C)c1ccc(CNS(=O)(=O)c2ccc(-c3cc(C(F)(F)F)on3)s2)cc1	0.2	-1.0	-8.5	2.7	2.2
CCOC(=O)c1ccc(NC(=O)CSc2nc(-c3cccs3)cc(C(F)(F)F)c2C#N)cc1	16.4	-0.9	-7.6	-3.8	50.0*
CCOC(=O)Cn1c(=O)n(C2CCCCC2)c2nc(-c3ccccc3Cl)nc(C(N)=O)c21	0.1	0.2	4.4	23.8	2.7
Cn1c(C(=O)NN)cc2cc(Oc3ccccc3)ccc21	0.4	-5.0	-46.2*	-1.0	5.2
Cc1ccc2cc(C#N)c(N3CCCN(C(=O)C4CCCO4)CC3)nc2c1 (stereo unspecified)	-0.8	2.5	-44.1*	0.9	2.2
COc1ccc(NC(=O)c2nnn(CC(=O)Nc3ccccc3OC)c2N)c(OC)c1	-0.3	-4.3	0.2	2.4	0.8
CCOC(=O)c1cnc2ccc(OC)cc2c1NCc1ccccc1	-0.4	-2.0	-8.3	-6.7	1.0
CCN1C=C(Cc2ccc(F)cc2)C2=C(C1)C(c1ccc(F)cc1)C(C#N)=C(N)O2 (stereo unspecified)	0.2	-6.2	-55.4*	-0.1	1.9
Cc1ccc(OCCCCN2CCc3ccccc3C2)cc1	-1.3	-13.6	-10.3	-2.3	2.2
CC(NS(=O)(=O)c1ccc(Cl)cc1)C(=O)OCC(=O)Nc1ccc(N(C)C)cc1 (stereo unspecified)	-0.2	-1.4	-45.3*	0.7	0.8
COc1ccc(-n2ncc(C(C)NS(=O)(=O)c3cccs3)c2C)cc1 (stereo unspecified)	-1.0	-2.1	0.1	31.4*	2.6
Cc1ccc(CNCc2cc(Cl)ccc2O)cc1	1.4	0.1	2.3	1.2	59.7*
O=[N+]([O-])c1cc(/C=N\O)ccc1Oc1ccc(F)cc1	-0.9	-3.9	-52.8*	-18.6	1.1
CC(=O)Nc1ccc2nc3c(=O)[nH]c(=O)[nH]c3nc2c1	12.4	-0.2	-7.8	14.9	10.6
Cc1ccc(NC(=O)c2ccccc2NS(=O)(=O)c2ccc(Cl)s2)cc1	3.7	-0.4	-44.4*	-3.6	26.1
COc1ccc(-c2cc(C(=O)OCC(=O)c3c(N)n(C)c(=O)n(C)c3=O)c3ccccc3n2)cc1	-0.1	-3.9	10.3	3.9	0.7
O=C(Cn1c(=O)oc2ccccc21)Nc1cccc(Cl)c1	-0.4	0.4	0.1	4.8	3.1
CNC(=S)/N=C/NOCc1ccc(Cl)cc1Cl	0.6	-6.1	-39.3*	-3.1	22.5
O=S(=O)(c1ccc(SCCOc2cccc(Br)c2)nc1)N1CCCC1	3.2	1.6	-14.9	-3.3	17.6
COc1ccc(NC(=O)Cn2c(=O)oc3cc(S(=O)(=O)N4CCCC4)ccc32)cc1	0.8	-2.6	-3.2	-1.9	1.5
Clc1ccc(C2=Nn3c(nnc3-c3n[nH]c4c3CCC4)SC2)cc1Cl	0.3	1.3	28.5	35.5*	0.9
O=C(NCCCN1CCN(c2ccccc2)CC1)c1ccc2nc(Cc3ccccc3)oc2c1	0.1	-3.0	-59.5*	-6.1	32.1*
